Assay results taken from PubChem BioAssay (NCI).
Compounds without any hit were thinned out: in the full panel of roughly 83,000, 20% have a hit.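 How to read the values: 0–100, growth inhibition (40 = 60% inhibited); 0, no net growth; -100 to 0, cell death (-40 = 40% of starting cells died; -100 = all dead).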 Activity calls are given as the source filed them. How the source made its calls: active means growth percent below 10; inactive means the rest.

Legend:
Assay in all cases: NCI-60 one-dose screen, 48 h (100 = growth as untreated, 0 = no growth, -100 = all killed)
Conditions in all cases: 10 µM unless noted
SK-MEL-2 melanoma = system: SK-MEL-2 melanoma
EKVX NSCLC = system: EKVX NSCLC
SN12C renal = system: SN12C renal
UO-31 renal = system: UO-31 renal
TK-10 renal = system: TK-10 renal
ACHN renal = system: ACHN renal
CAKI-1 renal = system: CAKI-1 renal
A498 renal = system: A498 renal
CCRF-CEM leukemia = system: CCRF-CEM leukemia
MOLT-4 leukemia = system: MOLT-4 leukemia

Measured: growth

O=C(Nc1cccnc1Nc1ccc(F)cc1)c1cn(Cc2cccc(Oc3ccccc3)c2)nn1
inactive: SK-MEL-2 melanoma 73.9% | EKVX NSCLC 75.9% | SN12C renal 79.2% | UO-31 renal 46.7% | TK-10 renal 98.7% | ACHN renal 83.7% | CAKI-1 renal 78% | A498 renal 60.5% | CCRF-CEM leukemia 63.2% | MOLT-4 leukemia 32%

CC1=NN(c2nc(SCC(=O)Nc3nc4ccc(C)cc4s3)nc(-c3ccccc3)c2C#N)C(=O)C1
inactive: SK-MEL-2 melanoma 111% | EKVX NSCLC 106% | SN12C renal 95.6% | UO-31 renal 67.8% | TK-10 renal 131% | ACHN renal 96.3% | CAKI-1 renal 87.3% | A498 renal 101% | CCRF-CEM leukemia 107% | MOLT-4 leukemia 99.8%

N#CC1=C(N)Oc2c(sc3c(Br)cccc23)C1c1ccc(F)cc1 (stereo not given)
active: MOLT-4 leukemia 5.38%
inactive: SK-MEL-2 melanoma 37% | EKVX NSCLC 45.6% | SN12C renal 27.4% | UO-31 renal 34.4% | TK-10 renal 43.1% | ACHN renal 30.7% | CAKI-1 renal 46.6% | A498 renal 17.8% | CCRF-CEM leukemia 18.4%

CC1(C)CCC(S(=O)(=O)c2ccc3c(c2)/C(=N\O)c2cc(S(=O)(=O)N4CCC(O)(c5cccc(C(F)(F)F)c5)CC4)ccc2-3)CC1
active: SK-MEL-2 melanoma -90.2% | EKVX NSCLC -33.4% | SN12C renal 3.73% | TK-10 renal -35.7% | ACHN renal -13.3% | CAKI-1 renal -37.7% | A498 renal -51.5% | CCRF-CEM leukemia -58.4% | MOLT-4 leukemia -69.2%
inactive: UO-31 renal 45.6%

O=C1Nc2ccc(I)cc2C1=O
inactive: SK-MEL-2 melanoma 85.4% | EKVX NSCLC 102% | SN12C renal 98% | UO-31 renal 77.9% | TK-10 renal 140% | ACHN renal 103% | CAKI-1 renal 64.5% | A498 renal 122% | CCRF-CEM leukemia 119% | MOLT-4 leukemia 102%

O=C1/C(=C/c2ccc(F)cc2)COc2ccc(O)cc21
inactive: SK-MEL-2 melanoma 114% | EKVX NSCLC 101% | SN12C renal 78.4% | UO-31 renal 64.5% | TK-10 renal 100% | ACHN renal 87.7% | CAKI-1 renal 75.8% | A498 renal 111% | MOLT-4 leukemia 51.7%
active: CCRF-CEM leukemia 5.18%

C[C@@H]1CCC[C@H]1CC(N)C(=O)O (stereo not given in full)
active: CAKI-1 renal -76.8%
inactive: SK-MEL-2 melanoma 132% | EKVX NSCLC 98.4% | SN12C renal 114% | UO-31 renal 99% | TK-10 renal 130% | ACHN renal 99.5% | A498 renal 97.9% | CCRF-CEM leukemia 104% | MOLT-4 leukemia 114%

CC1=Nc2cnc(Nc3ccc(OCCN4CCCCC4)cc3)nc2Nc2ccccc21
inactive: SK-MEL-2 melanoma 50.2% | EKVX NSCLC 78.3% | SN12C renal 49.2% | UO-31 renal 11% | TK-10 renal 64.2% | ACHN renal 27.1% | CAKI-1 renal 17.2% | CCRF-CEM leukemia 70.2% | MOLT-4 leukemia 25.4%
active: A498 renal -9.49%

CN1CCN(Cc2ccc(NC(=O)c3cncc(C#Cc4cnc(N)c5ccccc45)c3)cc2C(F)(F)F)CC1
active: SK-MEL-2 melanoma -81.6% | EKVX NSCLC -96.3% | SN12C renal -90.7% | UO-31 renal -89.7% | TK-10 renal -90% | ACHN renal -100% | CAKI-1 renal -92.1% | A498 renal -87% | CCRF-CEM leukemia -6.38% | MOLT-4 leukemia 2.94%

CCn1c(=S)[nH]c2c(=O)n(C)c(=O)n(C)c21
inactive: SK-MEL-2 melanoma 103% | EKVX NSCLC 95.1% | SN12C renal 101% | UO-31 renal 93.9% | TK-10 renal 108% | ACHN renal 97.6% | CAKI-1 renal 102% | A498 renal 113% | CCRF-CEM leukemia 102% | MOLT-4 leukemia 98.2%

COC(=O)c1ccc2c(c1)C(=O)c1c-2n(CCCN)c(=O)c2cc([N+](=O)[O-])ccc12
active: SK-MEL-2 melanoma -49.8% | EKVX NSCLC -87.7% | SN12C renal -100% | UO-31 renal -100% | TK-10 renal -83% | ACHN renal -100% | CAKI-1 renal -94.2% | A498 renal -100% | CCRF-CEM leukemia -83.9% | MOLT-4 leukemia -58.6%

CN1C(=O)/C(=C/c2ccc(C(=O)Nc3ncc(Cc4ccc(Cl)cc4)s3)cc2)SC1=S
inactive: SK-MEL-2 melanoma 75.6% | EKVX NSCLC 52.6% | SN12C renal 68.1% | UO-31 renal 46.7% | TK-10 renal 57.7% | ACHN renal 29.2% | CAKI-1 renal 21.2% | A498 renal 39.9% | CCRF-CEM leukemia 55.5% | MOLT-4 leukemia 46.8%
